Measurements as given in PubChem BioAssay (NCATS).
Records with an inconclusive call do not appear. The source made the active and inactive calls. Unless noted, calls follow the shape of the dose curve; as a rule, active = well fitted curve in the direction sought with a large enough effect; inconclusive = small, poorly fitted or top-dose-only effect, or another doubt; inactive = no such curve, though single readings can be large; an effect the other way counts as inactive or inconclusive.

How the values were obtained:
[1] = qHTS for Inhibitors of the Functional Ribonucleoprotein Complex (vRNP) of Lassa (LASV) Arenavirus: Viability assay - alamar blue signal for LASV Primary Screen (AID 1347083; calls by dose curve; tested in HEK293 reporter line; also: series mostly up to about 57 µM; nearly all actives have a fitted effect of over 80% in size)
[2] = qHTS for Inhibitors of the Functional Ribonucleoprotein Complex (vRNP) of Lymphocytic Choriomeningitis Arenaviruses (LCMV): Viability assay - alamar blue signal for LCMV Primary Screen (AID 1347085; calls by dose curve; tested in HEK293 reporter line; also: series mostly up to about 57 µM; nearly all actives have a fitted effect of over 80% in size)
[3] = biological target: Nucleoprotein (Lymphocytic choriomeningitis virus (strain Armstrong)) (UniProt P09992); assay: qHTS for Inhibitors of the Functional Ribonucleoprotein Complex (vRNP) of Lymphocytic Choriomeningitis Arenaviruses (LCMV): LCMV Primary Screen - GLuc reporter signal (AID 1347086; calls by dose curve; also: series mostly up to about 57 µM; nearly all actives have a fitted effect of over 70% in size)
[4] = qHTS of pediatric cancer cell lines to identify multiple opportunities for drug repurposing: Primary screen for TC32 cells (AID 1347089); also: nearly all actives have a fitted effect of over 60% in size
How it was run: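 A viability screen of TC32 cells was run over 48 h, with primary MIPE doses spanning 0.78 nM–46 µM and NPC doses 0.59 nM–46 µM. ATP luminescence (CellTiter-Glo) served as the read-out.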

[5] = qHTS of pediatric cancer cell lines to identify multiple opportunities for drug repurposing: Primary screen for DAOY cells (AID 1347090); also: series mostly up to about 46 µM; nearly all actives have a fitted effect of over 55% in size
How it was run: (§1)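 Eight- or eleven-point concentration series, 48 h treatment at 37 degrees C in growth media; readout CellTiter-Glo luminescence. Potency and efficacy were taken from the concentration-response curves.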

[6] = qHTS of pediatric cancer cell lines to identify multiple opportunities for drug repurposing: Primary screen for SJ-GBM2 cells (AID 1347091)
How it was run: as §1

[7] = qHTS of pediatric cancer cell lines to identify multiple opportunities for drug repurposing: Primary screen for A673 cells (AID 1347092); also: nearly all actives have a fitted effect of over 45% in size
How it was run: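 Titration-based qHTS on A673 cells: MIPE compounds spanned 11 points (0.78 nM to 46 µM final), NPC compounds 8 points (0.59 nM to 46 µM final). Viability after 48 h was measured by ATP luminescence.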

[8] = qHTS of pediatric cancer cell lines to identify multiple opportunities for drug repurposing: Primary screen for SK-N-MC cells (AID 1347093); also: series mostly up to about 46 µM
How it was run: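 Metabolically active cells were quantified by ATP-dependent luminescence (CellTiter-Glo, 15 min at room temperature) following 48 h treatment. Cells had been plated at 500-1,000 per well and settled for 5 h beforehand.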

[9] = qHTS of pediatric cancer cell lines to identify multiple opportunities for drug repurposing: Primary screen for BT-37 cells (AID 1347094); also: series mostly up to about 57 µM
How it was run: (§2)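 Viability was measured as metabolically active cells after 48 hours of treatment, read by CellTiter-Glo luminescence. Compounds were tested at multiple final concentrations, giving concentration-response curves.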

[10] = qHTS of pediatric cancer cell lines to identify multiple opportunities for drug repurposing: Primary screen for NB-EBc1 cells (AID 1347095)
How it was run: as §2

[11] = qHTS of pediatric cancer cell lines to identify multiple opportunities for drug repurposing: Primary screen for U-2 OS cells (AID 1347096); also: nearly all actives have a fitted effect of over 50% in size
How it was run: (§3)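 Cells (500-1,000/well) in growth media were settled 5 h at 37 degrees C, then given compounds for 48 h. Viability was read as CellTiter-Glo luminescence. Primary runs used MIPE at 11 points (0.78 nM-46 µM) and NPC at 8 points (0.59 nM-46 µM); follow-ups used 11 points.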

[12] = qHTS of pediatric cancer cell lines to identify multiple opportunities for drug repurposing: Primary screen for Saos-2 cells (AID 1347097); also: nearly all actives have a fitted effect of over 40% in size
How it was run: as §2

[13] = qHTS of pediatric cancer cell lines to identify multiple opportunities for drug repurposing: Primary screen for SK-N-SH cells (AID 1347098);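 also: DMSO served as neutral control and bortezomib at 2.3 µM as positive control; nearly all actives have a fitted effect of over 65% in size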
How it was run: (§4)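 Cells (500-1,000/well) rested 5 h, then received compounds for 48 h; metabolically active cells were measured by CellTiter-Glo luminescence. Final concentrations spanned up to 46 µM (MIPE, 11-point) or 0.59 nM-46 µM (NPC, 8-point) in primary screens, 11-point in follow-ups.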

[14] = qHTS of pediatric cancer cell lines to identify multiple opportunities for drug repurposing: Primary screen for LAN-5 cells (AID 1347100)
How it was run: as §3

[15] = qHTS of pediatric cancer cell lines to identify multiple opportunities for drug repurposing: Primary screen for BT-12 cells (AID 1347101); also: nearly all actives have a fitted effect of over 25% in size
How it was run: as §4

[16] = qHTS of pediatric cancer cell lines to identify multiple opportunities for drug repurposing: Primary screen for Rh18 cells (AID 1347102); also: nearly all actives have a fitted effect of over 65% in size
How it was run: as §3

[17] = qHTS of pediatric cancer cell lines to identify multiple opportunities for drug repurposing: Primary screen for OHS-50 cells (AID 1347103); also: nearly all actives have a fitted effect of over 40% in size
How it was run: as §4

[18] = qHTS of pediatric cancer cell lines to identify multiple opportunities for drug repurposing: Primary screen for RD cells (AID 1347104); also: nearly all actives have a fitted effect of over 55% in size
How it was run: as §2

[19] = qHTS of pediatric cancer cell lines to identify multiple opportunities for drug repurposing: Primary screen for MG 63 (6-TG R) cells (AID 1347105); also: nearly all actives have a fitted effect of over 50% in size
How it was run: as §2

[20] = qHTS of pediatric cancer cell lines to identify multiple opportunities for drug repurposing: Primary screen for NB1643 cells (AID 1347099); also: nearly all actives have a fitted effect of over 50% in size
How it was run: as §2

Measured: Potency

Sequence of Nucleoprotein (Lymphocytic choriomeningitis virus (strain Armstrong)) (P09992 whole entry, looked up): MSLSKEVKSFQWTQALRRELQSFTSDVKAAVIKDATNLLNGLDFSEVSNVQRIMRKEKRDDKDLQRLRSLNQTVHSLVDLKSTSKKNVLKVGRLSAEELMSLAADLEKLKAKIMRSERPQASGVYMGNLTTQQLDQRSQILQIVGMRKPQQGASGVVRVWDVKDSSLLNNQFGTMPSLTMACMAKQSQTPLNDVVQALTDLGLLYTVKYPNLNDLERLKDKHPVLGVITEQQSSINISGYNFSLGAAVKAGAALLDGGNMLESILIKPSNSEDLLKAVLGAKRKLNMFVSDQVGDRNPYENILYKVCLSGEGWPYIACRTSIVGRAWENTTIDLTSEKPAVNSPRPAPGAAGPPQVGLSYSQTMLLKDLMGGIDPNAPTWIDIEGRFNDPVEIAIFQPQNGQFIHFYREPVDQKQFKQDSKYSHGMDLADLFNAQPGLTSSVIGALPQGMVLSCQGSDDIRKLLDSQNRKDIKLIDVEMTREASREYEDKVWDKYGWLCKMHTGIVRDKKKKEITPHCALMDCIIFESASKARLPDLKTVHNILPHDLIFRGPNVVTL

CC(=O)OC(C)C[N+](C)(C)C (stereo not given)
inactive: [1] | [2] | [3]

Cc1cc(=O)[nH]c(=S)[nH]1
inactive: [1] | [2] | [3]

COC(=O)c1cc(Cl)ccc1OC
inactive: [1] | [2] | [3]

OC[C@H]1O[C@@H]2O[C@H]3[C@H](O)[C@@H](O)[C@@H](O[C@H]4[C@H](O)[C@@H](O)[C@@H](O[C@H]5[C@H](O)[C@@H](O)[C@@H](O[C@H]6[C@H](O)[C@@H](O)[C@@H](O[C@H]7[C@H](O)[C@@H](O)[C@@H](O[C@H]8[C@H](O)[C@@H](O)[C@@H](O[C@H]1[C@H](O)[C@H]2O)O[C@@H]8CO)O[C@@H]7CO)O[C@@H]6CO)O[C@@H]5CO)O[C@@H]4CO)O[C@@H]3CO
inactive: [1] | [2] | [3]

COc1ccc(C(=O)c2ccccc2O)c(O)c1
inactive: [1] | [2] | [3]

CCCCCC=CCC=CCCCCCCCC(=O)OCC
inactive: [1] | [2] | [3]

C[C@@H](CN1CC(=O)NC(=O)C1)N1CC(=O)NC(=O)C1
inactive: [1] | [2] | [3]

NC(=O)c1cccnc1
inactive: [1] | [2] | [3]

CC1(C)O[C@@H]2C[C@H]3[C@@H]4CCC5=CC(=O)C=C[C@]5(C)[C@@H]4[C@@H](O)C[C@]3(C)[C@]2(C(=O)CO)O1
inactive: [1] | [2] | [3]

Cc1ccc(S(=O)(=O)NC(=O)NC2CCCCC2)cc1
inactive: [1] | [2] | [3]

CC(=O)[C@@]1(O)CC[C@H]2[C@@H]3C[C@H](C)C4=CC(=O)C=C[C@]4(C)[C@@]3(F)[C@@H](O)C[C@@]21C
inactive: [1] | [2] | [3]

CCCCN(CCCC)CCCOC(=O)c1ccc(N)cc1
inactive: [1] | [2] | [3]

CC(=O)[C@H]1CC[C@H]2[C@@H]3C[C@H](C)C4=CC(=O)CC[C@]4(C)[C@H]3[C@@H](O)C[C@]12C
inactive: [1] | [2] | [3]

Cc1ccc(O)c2ncccc12
inactive: [1] | [2] | [3]

Clc1ccc2nsnc2c1NC1=NCCN1
inactive: [1] | [2] | [3]

Nc1ccn(C[C@@H](CO)OCP(=O)(O)O)c(=O)n1
inactive: [1] | [2] | [3]

NS(=O)(=O)c1cc(Cl)c(Cl)c(S(N)(=O)=O)c1
inactive: [1] | [2] | [3]

CCOC(=O)c1ccc(OCCN2C[C@H](O)[C@@H](O)[C@H](O)[C@H]2CO)cc1
inactive: [1] | [2] | [3]

CCCCCCOc1ccccc1C(N)=O
inactive: [1] | [2] | [3]

O=C(O)CN1C(=O)c2cccc3cccc(c23)C1=O
inactive: [1] | [2] | [3]

O=P(O)(O)C(O)(Cn1ccnc1)P(=O)(O)O
inactive: [1] | [2] | [3]

S=P(N1CC1)(N1CC1)N1CC1
inactive: [1] | [2] | [3]

CCCCCCCC(=O)OCC(COC(=O)CCCCCCC)OC(=O)CCCCCCC
inactive: [1] | [2] | [3]

Oc1ccccc1-c1nnco1
inactive: [1] | [2] | [3]

CCN(Cc1ccncc1)C(=O)C(CO)c1ccccc1 (stereo not given)
inactive: [1] | [2] | [3]

NC(=O)N[C@@H](CCC(=O)O)C(=O)O
inactive: [1] | [2] | [3]

NC1CCN(c2nc3c(cc2F)c(=O)c(C(=O)O)cn3-c2ccc(F)cc2F)C1 (stereo not given)
inactive: [1] | [2] | [3]

OCCc1ccccc1
inactive: [1] | [2] | [3]

CCOC(N)=O
inactive: [1] | [2] | [3]

CC(=O)Nc1ccc(OC(=O)c2ccccc2OC(C)=O)cc1
inactive: [1] | [2] | [3]

CO/N=C(/C(=O)N[C@@H]1C(=O)N2C(C(=O)OCOC(=O)C(C)(C)C)=C(C)CS[C@H]12)c1csc(N)n1
inactive: [1] | [2] | [3]

Cc1nc([N+](=O)[O-])cn1-c1ccc([N+](=O)[O-])cc1
inactive: [1] | [2] | [3]

c1ccc(-c2nc[nH]c2-c2ccccc2)cc1
inactive: [1] | [2] | [3]

COc1ccc(C(=O)CC(=O)c2ccc(C(C)(C)C)cc2)cc1
inactive: [1] | [2] | [3]

O=c1c(-c2ccc(O)cc2)coc2cc(O)cc(O)c12
inactive: [1] | [2] | [3]

NS(=O)(=O)c1ccc(C(=O)O)cc1
inactive: [1] | [2] | [3]

CN1C(=O)NC(=O)C(C)(C2=CCCCC2)C1=O (stereo not given)
not listed: [19] | [20]
inactive: all other assays above

COP(=S)(OC)Oc1ccc(SC)c(C)c1
not listed: [20]
inactive: all other assays above

CCCOC(=O)c1cncn1C(C)c1ccccc1 (stereo not given)
not listed: [19]
inactive: all other assays above

CCN[C@@H](C)Cc1ccccc1
not listed: [20]
inactive: all other assays above

C[C@@H](N)[C@@H](O)c1ccccc1
inactive: all assays above

COc1ccc2c(c1OC)C(=O)O[C@H]2[C@@H]1c2cc3c(cc2CCN1C)OCO3
not listed: [19]
inactive: all other assays above

O=[N+]([O-])O[C@H]1CO[C@H]2[C@@H]1OC[C@H]2O[N+](=O)[O-]
inactive: all assays above

COc1cc(CC(C)N)cc(OC)c1OC (stereo not given)
not listed: [20]
inactive: all other assays above

C[N+](C)(C)CCCCCC[N+](C)(C)C
inactive: [1] | [2] | [3]

CC(C)(C)NCC(O)COc1ccccc1OCC1CCCO1 (stereo not given)
inactive: [1] | [2] | [3]

CC(C)(C)NCC(O)c1ccccc1Cl (stereo not given)
not listed: [13]
inactive: all other assays above

O=C(N/N=C/c1ccccc1O)c1ccncc1
inactive: [1] | [2] | [3]

NC(CS)C(=O)O (stereo not given)
inactive: [1] | [2] | [3]

NCCc1ccc(O)cc1
not listed: [19]
inactive: all other assays above

COC(=O)C(Cl)C(=O)OC
inactive: all assays above

CN1CC[C@]23c4c5ccc(O)c4O[C@H]2[C@@H](O)CC[C@H]3[C@H]1C5
not listed: [19] | [20]
inactive: all other assays above

CCC1(c2ccccc2)C(=O)N(COC)C(=O)N(COC)C1=O
not listed: [20]
inactive: all other assays above

CN1CCC[C@@H]1c1cccnc1
inactive: [1] | [2] | [3]

NC(=O)NC1NC(=O)NC1=O (stereo not given)
inactive: [1] | [2] | [3]

CN(C)CCc1c[nH]c2cccc(OP(=O)(O)O)c12
not listed: [20]
inactive: all other assays above

Nc1ccccc1C(=O)O
not listed: [20]
inactive: all other assays above

NC(=O)CS(=O)C(c1ccccc1)c1ccccc1 (stereo not given)
not listed: [19] | [20]
inactive: all other assays above
